# Calls of active or inactive are those of the source.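 Rule for the calls, unless noted: active = inhibition above 20% together with a positive visual image hit; inconclusive = visual image hit but inhibition not above 20%; inactive = no visual image hit.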
# Tests used:
# [1] = inhibitors of TNFa-induced NFkB p65 translocation, primary screen, imaging, HUVEC, MLSMR starter and 10KST1 sets (AID 438); details: HUVEC TNFa-induced p65 nuclear translocation; cell count: measured here: nuclei count (cytotoxicity indicator), at 2.08 µM; inhibition: at 2 µM, stronger effect = higher value, 0% TNFa-plus-vehicle, 100% no-TNFa wells;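 note: compound added about 3h40 before a 20 min TNFalpha stimulation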;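 for inhibition: signal is the nuclear over cytoplasmic p65 intensity ratio per well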
# [2] = inhibitors of mutant huntingtin aggregation, primary screen, imaging, exon1htt(103Q)mCFP cells, high-content imaging (AID 483;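 active = visual image review flags a hit and inhibition of aggregation exceeds 20%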;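 note: compound exposure lasted 3 days before fixation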;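 for nuclei count: percent of the per-plate median nuclei count of sample wells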); details: exon1htt(103Q)mCFP cell line, aggregate imaging, at 2 µM; inhibition of aggregation: stronger effect = higher value; nuclei count: measured here: cell count, toxicity
# [3] = inhibitors of E-selectin induction by TNFa, primary screen, imaging, HUVEC, immunofluorescence, MLSMR starter and 10KST1 sets (AID 487;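 active = visually confirmed hit in the image check and inhibition above 20%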;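 for inhibition: signal is fraction of cell area covered by stained E-selectin grains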;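 for nuclei count: 100% = median nuclei count of all wells on the same plate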); details: HUVEC TNFalpha-induced E-selectin immunofluorescence imaging, at 2 µM; inhibition: stronger effect = higher value; nuclei count: measured here: cell number, toxicity
# [4] = biological target: Voltage-gated potassium channel subunit beta-2 (Rattus norvegicus) (UniProt P62483); assay: KvBeta enzyme negative modulators, primary screen, biochemical, NADPH fluorescence (AID 622;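 active = fluorescence slope higher than the sample average by over 3 SD, cut at about -0.22 in these data, passing the limit was not always enough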;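 note: slope of raw intensity against log time taken from 70 to 1610 s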); details: recombinant KvBeta, 4-cyanobenzaldehyde reduction, at 10 µM, stronger effect = higher value
# Voltage-gated potassium channel subunit beta-2 (Rattus norvegicus), sequence (P62483 whole entry, looked up): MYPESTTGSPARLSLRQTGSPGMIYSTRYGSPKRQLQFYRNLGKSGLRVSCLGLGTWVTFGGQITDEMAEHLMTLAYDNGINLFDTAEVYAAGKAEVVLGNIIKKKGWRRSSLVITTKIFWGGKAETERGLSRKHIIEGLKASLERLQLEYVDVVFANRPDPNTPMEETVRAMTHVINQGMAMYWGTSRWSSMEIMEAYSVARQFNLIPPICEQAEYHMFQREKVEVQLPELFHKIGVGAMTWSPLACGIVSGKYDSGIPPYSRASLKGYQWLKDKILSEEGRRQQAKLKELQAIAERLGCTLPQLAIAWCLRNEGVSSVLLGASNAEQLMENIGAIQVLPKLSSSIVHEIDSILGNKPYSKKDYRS
# [5] = biological target: Voltage-gated potassium channel subunit beta-2 (Rattus norvegicus) (UniProt P62483); assay: KvBeta positive modulators, primary screen, biochemical, NADPH fluorescence (AID 623;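 active = NADPH fluorescence slope more negative than the mean of all samples by about 3 SD, 99.7% confidence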;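 note: fluorescence intensity change per second fitted from 20 to 320 s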); details: Recombinant KvBeta, NADPH fluorescence decrease slope, 10 min; at 10 µM; stronger effect = lower value
# [6] = biological target: Alpha-2C adrenergic receptor (Homo sapiens) (UniProt P18825); assay: modulators of alpha2C/GIRK thallium flux, primary screen, cell-based, HEK293 alpha2C/GIRK1/2 (AID 624;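 active = fluorescence slope after compound addition differing from the mean of all screened samples at 99.7% confidence, in either direction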;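 note: slope of fluorescence ratio to pre-addition baseline per second over 15 to 24 s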); details: thallium flux BTC fluorescence, at 10 µM, actives lie on both sides
# Alpha-2C adrenergic receptor (Homo sapiens), sequence (P18825 whole entry, looked up): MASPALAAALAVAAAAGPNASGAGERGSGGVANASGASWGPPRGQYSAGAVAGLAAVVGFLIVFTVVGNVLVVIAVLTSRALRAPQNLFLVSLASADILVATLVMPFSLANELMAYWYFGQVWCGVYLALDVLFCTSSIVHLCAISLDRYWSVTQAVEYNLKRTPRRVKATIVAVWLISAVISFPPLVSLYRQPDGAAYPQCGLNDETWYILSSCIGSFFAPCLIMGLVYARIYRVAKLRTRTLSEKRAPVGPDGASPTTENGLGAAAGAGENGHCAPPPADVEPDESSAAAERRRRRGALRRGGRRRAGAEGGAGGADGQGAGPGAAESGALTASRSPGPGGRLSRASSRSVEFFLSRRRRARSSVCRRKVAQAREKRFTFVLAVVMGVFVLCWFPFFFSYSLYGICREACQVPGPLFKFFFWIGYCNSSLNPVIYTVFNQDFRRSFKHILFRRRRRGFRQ
# [7] = inhibitors of Sendai virus-induced IRF3 signaling, primary screen, TLR/RLR signaling modifier project, cell-based, Sendai virus stimulus, luciferase, 10K MLSCN set (AID 602276;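 active = inhibition at or above 50% at 10 µM; inactive = inhibition below 50%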;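 note: firefly luciferase from ISG56 promoter only with Renilla not read in this screen; 0% = Sendai virus plus DMSO and 100% = medium plus DMSO without virus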); details: HEK293 RL24 IRF3 luciferase reporter, at 10 µM, stronger effect = higher value
# [8] = inhibitors of poly I:C-induced TLR3 signaling, primary screen, cell-based, poly I:C stimulus, luciferase, 10K MLSCN set (AID 602277;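 active = inhibition of the reporter signal at or above 50%; inactive = inhibition below 50%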); details: HEK293-TLR3 RL24 IRF3 luciferase reporter, at 10 µM, stronger effect = higher value
SMILES,cell count [1],inhibition [1],inhibition of aggregation [2],nuclei count [2],inhibition [3],nuclei count [3],fluorescence slope [4],NADPH fluorescence slope [5],slope [6],inhibition [7],inhibition [8]
O=C(Cn1nnc(-c2ccc(S(=O)(=O)N3CCCC3)cc2)n1)NCC1CCCO1 (stereo not drawn),374,-6.9% (inactive),7.6% (inactive),95%,-7.7% (inactive),112%,-0.481 (inactive),3.3e-05 (inactive),0.00625 (inactive),-11.8% (inactive),15.1% (inactive)
O=C(Cn1c(C(=O)NCC2CCCO2)cc2sccc21)c1ccccc1 (stereo not drawn),280,-13.4% (inactive),20.2% (inactive),80%,-77.7% (inactive),99.3%,-0.611 (inactive),5.3e-06 (inactive),0.00924 (inactive),5.12% (inactive),4.66% (inactive)
CCC(C(=O)NC1CCCC1)N(Cc1ccco1)C(=O)Cn1nnc(-c2ccc(C)cc2)n1 (stereo not drawn),478,1.7% (inactive),10.6% (inactive),114%,-150% (inactive),112%,-0.617 (inactive),-1.6e-05 (inactive),0.0026 (inactive),10.8% (inactive),-7.83% (inactive)
COCCNC(=O)CCCCCN1C(=O)CCC1=O,221,-7.7% (inactive),-8.5% (inactive),85.3%,25.1% (inactive),71.9%,-0.595 (inactive),-5.1e-05 (inactive),0.00625 (inactive),11.6% (inactive),24.9% (inactive)
CCOC(=O)Cn1c(S(=O)(=O)Cc2ccccc2)nc2ccccc21,811,5.5% (inactive),-22.5% (inactive),110%,-135% (inactive),127%,-0.579 (inactive),-1.4e-05 (inactive),0.00594 (inactive),9.42% (inactive),30.4% (inactive)
O=C1NC(c2ccccc2)(C(F)(F)F)SC2=CCCCCN12 (stereo not drawn),415,12.1% (inactive),2% (inactive),98.6%,-14% (inactive),111%,-0.545 (inactive),5e-05 (inactive),0.00583 (inactive),-3.83% (inactive),7.38% (inactive)
COc1ccc(-c2c3c(=O)n(C)c(=O)n(C)c3cn2-c2cccc(OC)c2)cc1,430,5.2% (inactive),5.3% (inactive),110%,-50.3% (inactive),99.9%,-0.605 (inactive),6.5e-06 (inactive),0.00638 (inactive),-0.838% (inactive),0.686% (inactive)
CCNc1ccc2c(Cl)cc(=O)oc2c1,356,-2.5% (inactive),25.1% (inactive),72.6%,-6.6% (inactive),98.3%,-0.255 (inactive),-3e-05 (inactive),0.00496 (inactive),4.11% (inactive),-1.88% (inactive)
O=C(c1ccco1)N1CCN(S(=O)(=O)c2ccc(C3CCCCC3)cc2)CC1,400,7.2% (inactive),-1.8% (inactive),102%,-44.9% (inactive),109%,-0.501 (inactive),-3.8e-05 (inactive),0.00443 (inactive),-0.0986% (inactive),-28.6% (inactive)
O=C(Nc1ccccc1-c1nc2ccccc2o1)c1ccc2c(c1)OCCO2,530,-7.2% (inactive),-29.9% (inactive),99.2%,48.6% (inactive),87.4%,-0.131 (inactive),1.2e-05 (inactive),0.0146 (inactive),11.3% (inactive),13.7% (inactive)
Cc1cc(C(=O)Nc2nnc(C(F)(F)F)s2)no1,342,-4.7% (inactive),-8% (inactive),98%,-25.5% (inactive),106%,-0.447 (inactive),1.8e-05 (inactive),0.00633 (inactive),-1.51% (inactive),-19.4% (inactive)
O=C(O)c1cccc(NC(=O)C2C3C=CC(C3)C2C(=O)OCC(F)(F)C(F)F)c1 (stereo not drawn),683,8.3% (inactive),28.9% (inactive),47.7%,-33.6% (inactive),98.7%,-0.38 (inactive),-3.4e-05 (inactive),0.00482 (inactive),10.2% (inactive),26% (inactive)
O=C(c1sc2ccccc2c1Cl)N(Cc1cccs1)C1CCS(=O)(=O)C1 (stereo not drawn),677,4.4% (inactive),17.9% (inactive),90.3%,10.4% (inactive),108%,-0.579 (inactive),-2.7e-05 (inactive),0.00741 (inactive),10.4% (inactive),32.5% (inactive)
CC(=O)NC1CC2CCCC(C1)N2CC(=O)Nc1ccccc1 (stereo not drawn),302,9.6% (inactive),3.9% (inactive),89.5%,26.1% (inactive),93.9%,-0.565 (inactive),-2.4e-05 (inactive),0.00646 (inactive),-13.6% (inactive),-5.22% (inactive)
O=C(NC1CCCCC1)N(Cc1ccc(F)cc1)Cc1nc2ccccc2c(=O)[nH]1,348,1.1% (inactive),-22.3% (inactive),96.5%,-71.7% (inactive),99%,-0.333 (inactive),3.6e-06 (inactive),0.0032 (inactive),21% (inactive),29% (inactive)
COc1ccc(-c2nnc(SCC(=O)Nc3cc(C)on3)n2C)cc1OC,364,2.6% (inactive),-9.8% (inactive),87.3%,-12.1% (inactive),108%,-0.473 (inactive),-1.3e-05 (inactive),0.00613 (inactive),-4.06% (inactive),25% (inactive)
CCOc1ccccc1N1C(=O)c2ccc(C(=O)Nc3cccnc3)cc2C1=O,594,0.8% (inactive),1.8% (inactive),105%,-38.7% (inactive),109%,-0.482 (inactive),1.2e-05 (inactive),0.00693 (inactive),11.8% (inactive),21% (inactive)
COc1ccc(CCN2C(=O)CC(N3CCOCC3)C2=O)cc1 (stereo not drawn),665,-1.8% (inactive),-7.6% (inactive),100%,-57% (inactive),102%,-0.496 (inactive),-6.6e-05 (inactive),0.00402 (inactive),4.57% (inactive),-0.756% (inactive)
CC(C)(C)C1=Nn2c(nnc2-c2n[nH]c3c2CCC3)SC1,385,6% (inactive),-24.6% (inactive),100%,-30.7% (inactive),87.6%,-0.521 (inactive),-1.7e-07 (inactive),0.00435 (inactive),14.9% (inactive),15.7% (inactive)
Cc1cccc(-n2ncc3c(N)ncnc32)c1,622,9.1% (inactive),-51.6% (inactive),6%,-12.6% (inactive),110%,-0.596 (inactive),-2.7e-05 (inactive),0.0039 (inactive),-20.5% (inactive),-80.6% (inactive)
CC1=C(C(=O)OC(C)C)C(c2cccc(F)c2)n2ncnc2N1 (stereo not drawn),752,0% (inactive),19% (inactive),95.5%,-76.3% (inactive),114%,-0.6 (inactive),1.6e-05 (inactive),0.00586 (inactive),-7.13% (inactive),22.1% (inactive)
COc1cccc(C(=O)n2cnnc2N)c1OC,391,-2.4% (inactive),1% (inactive),109%,41.5% (inactive),102%,-0.382 (inactive),8e-06 (inactive),0.00713 (inactive),16.3% (inactive),21.1% (inactive)
CN1CCN(c2ncnc3c2cnn3-c2ccc(Cl)cc2)CC1,688,-8.5% (inactive),-0.6% (inactive),116%,-27.8% (inactive),122%,-0.591 (inactive),1.6e-05 (inactive),0.00771 (inactive),15.5% (inactive),6.85% (inactive)
COc1ccc(-c2nnc(SC(C)C(=O)Nc3nccs3)n2-c2ccccc2)cc1OC (stereo not drawn),548,-8% (inactive),2.8% (inactive),82.2%,-36.4% (inactive),93.8%,-0.496 (inactive),2.4e-05 (inactive),0.0047 (inactive),-14.8% (inactive),-2.92% (inactive)
COc1ccc(OC)c(-n2nnnc2SCC(=O)NCc2ccc3c(c2)OCO3)c1,324,-12.5% (inactive),-18.9% (inactive),101%,-26.8% (inactive),109%,-0.604 (inactive),-1.7e-05 (inactive),0.00401 (inactive),18% (inactive),-14.2% (inactive)
Cc1ccc2c(c1)C(N1CCCC1=O)CC(c1ccco1)N2 (stereo not drawn),343,0% (inactive),14.5% (inactive),94.2%,-7.7% (inactive),106%,-0.407 (inactive),3.1e-05 (inactive),0.00529 (inactive),-30.3% (inactive),98.9% (active)
COc1ccc(-c2nnc3sc(C(C)N4C(=O)c5ccccc5C4=O)nn23)cc1 (stereo not drawn),528,-3.3% (inactive),2.3% (inactive),91.9%,-8.9% (inactive),105%,-0.45 (inactive),4.5e-05 (inactive),0.00329 (inactive),-9.81% (inactive),-4.7% (inactive)
O=C(C1CCCO1)N1CCc2ccccc21 (stereo not drawn),445,6% (inactive),-16.9% (inactive),108%,-32.9% (inactive),108%,-0.404 (inactive),5.9e-05 (inactive),0.00647 (inactive),9.45% (inactive),36.8% (inactive)
